The values that follow come from PubChem BioAssay (NCI).

About 83,000 compounds went through this panel and 20% of them were active in at least one assay; those are over-represented in the sample as a whole.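 Step 1: grow cells in 96-well plates. Step 2: add test compound at a single concentration. Step 3: incubate 48 h. Step 4: record percent growth.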 The source made the active and inactive calls.

This assay deals with SN12C renal. Kind of assay: NCI-60 one-dose screen, 48 h (100 = growth as untreated, 0 = no growth, -100 = all killed). The note with it: 10 µM unless noted. The method, then:
Growth inhibition of the SN12C human tumor cell line is measured as a screen for anti-cancer activity. Cells are grown in 96 well plates and exposed to the test compound for 48 hours. Compounds are tested at a single concentration, which is 10^-5 M for most compounds. The reported endpoint is percent growth (GI% or GIPRCNT), where numbers from 0 - 100% represent growth inhibition, and numbers from -100% - 0 represent cell death. For example, a value of 40 represents 60% growth inhibition. A value of 0 means no net growth occurred over the course of the experiment. A value of -40 indicates 40% of cells at the beginning of the experiment died by the end of the experiment. A value of -100 means all cells are dead at the end of the experiment.
NCI-60 Human Tumor Cell Lines Screen was performed using the standard one-dose NCI protocol, which is described in more detail at https://dtp.cancer.gov/discovery_development/nci-60/default.htm.
Compounds with GIPRCNT values below 10 were considered active. Activity score was based on GIPRCNT using the following formula: […]
Score is 0 for GIPRCNT values of 100 or above, 50 for GIPRCNT values of 0, and 100 for GIPRCNT values of -100.
Regarding `O=C(NCc1ccccc1O)c1cccc2ccccc12`, the growth is 64.9% (inactive).

Take `CCOC(=O)c1c(-c2ccc(Cl)cc2)c(C#N)c2c(C#N)c(N)nn2c1N`: the growth was 79.1% (inactive).

Take `O=C(O)CCCn1c(SCc2c(Cl)cccc2Cl)nc2ccsc2c1=O`: the growth is 53.3% (inactive).

On to `CNC(=O)c1c(NC(=O)c2ccc(C(C)(C)C)cc2)sc2c(CN(C)C)c(O)ccc12`, for which the growth is 4.62% (active).

In the case of `CCCCCCC(CCCC)COC(=O)c1ccc(Cl)cc1` (stereo not given), the growth was 105% (inactive).

For the molecule `O=c1nc(Nc2nc3ccccc3s2)[nH]c(=O)c2ccccc12`, the growth is 98.6% (inactive).

With `COC(=O)/C(CCC=C(C)C)=C1\[C@@H](OC(C)=O)C[C@@]2(C)[C@H]1CC(=O)[C@H]1[C@@]3(C)CCC(N4CCCC4)[C@@H](C)[C@@H]3CC[C@@]12C` (stereo not given in full), the growth is 89% (inactive).

Regarding `FC(F)(F)c1[nH]ncc1-c1nc2c(N3CCCCC3)cc3[nH]ncc3c2c2c1CCCC2`, the growth is 2.49% (active).

Take `CCCCCCCCn1ccc2cc(NC(=O)Cn3cc(CN4CCCCCC4)nn3)ccc21`: the growth was 23% (inactive).

As to `COc1ccc2[nH]cc(-c3nc(-c4cn(C)c5ccncc45)cs3)c2c1`, the growth was 96.2% (inactive).

On to `Cc1ccc(N=Nc2c(N)nn(-c3ccccc3)c2N)cc1`, for which the growth was 45.4% (inactive).

For `COc1ccc(C(C)=O)cc1S(N)(=O)=O`, the growth was 101% (inactive).

Take `CN(C)c1ccc(/C=C/C(=O)c2ccc(Nc3nc(Nc4ccc(F)cc4)nc(Nc4ccc(Cl)cc4)n3)cc2)cc1`: the growth was 101% (inactive).

For the molecule `C=C1C(=O)O[C@H]2[C@H]1CC/C(COC(=O)NCc1ccc(Cn3c(=O)sn(-c4ccc(OC)cc4)c3=O)cc1)=C\CC[C@@]1(C)O[C@@H]21`, the growth was 65.2% (inactive).

As for `Cn1cc(/C=C2/C(=O)Nc3ccccc32)c2ccccc21`, the growth was 85.7% (inactive).

For `CCN(CC)c1ccc(N2C(=O)/C(=C/c3cccs3)SC2=S)cc1`, the growth is 91.5% (inactive).

Take `CS(=O)(=O)Cc1cnc(C2OCCO2)s1`: the growth is 114% (inactive).

As for `COc1ccc2c(c1)c(-c1cc(-c3cn(C)c4ccc(OC)cc34)on1)cn2C`, the growth is 106% (inactive).

Turning to `C#Cc1cccc(Nc2nc3ccc([N+](=O)[O-])cc3nc2Nc2cccc(C#C)c2)c1`, the growth was -39.1% (active).

As for `COc1ccc(Cl)cc1Nc1nc(C(F)(F)F)ccc1C(=O)N/N=C/c1ccccc1Cl`, the growth was 0.596% (active).

In the case of `CC/C=C\C/C=C/C=C1/C(=O)C=C[C@@H]1C/C=C\CCCC(=O)OC`, the growth is -8.45% (active).

Turning to `CNCc1cccc2c1OCCOCCN(C)C(=O)CN(C)S(=O)(=O)c1ccc(cc1)-c1cnc(N)c(n1)C(=O)N2`, the growth was 20.7% (inactive).

Regarding `Oc1c(Cl)cc(Cl)c2ccc(Cn3cc(-c4cccc(C(F)(F)F)c4)nn3)nc12`, the growth was 84.6% (inactive).

Take `O=C1/C(=C/c2ccccc2[N+](=O)[O-])COc2ccc(O)cc21`: the growth is -17.2% (active).

As to `Cc1ccc(C)c2c1C(O)(C#Cc1ccccc1)c1ccccc1C2(O)C#Cc1ccccc1` (stereo not given), the growth is 71.5% (inactive).

On to `CC/C(Cc1ccccc1)=C(\c1ccc(OCCN2CCCCCC2)cc1)c1ccc(OC(=O)NCc2ccccc2)cc1`, for which the growth was 66% (inactive).

For `O=C(Cn1nnc2ccccc21)Nc1ccc(-c2nc3ccccc3s2)cc1`, the growth was 101% (inactive).

Regarding `COC(=O)c1nc(-c2ccccc2)oc1S(=O)(=O)N1CCC(C(N)=O)CC1`, the growth was 83.6% (inactive).

Turning to `COc1cc2c3c(c1O)-c1ccccc1[C@@H]1OC(=O)N(CC2)[C@H]31`, the growth was 101% (inactive).

`O=C1/C(=C/c2ccc(C(F)(F)F)cc2)COc2ccc(O)cc21`: the growth is 69.3% (inactive).

As to `O=C(O)c1cn(C2CC2)c2cc(N3CCN(C(=O)N/N=C/c4ccccc4)CC3)c(F)cc2c1=O`, the growth is 112% (inactive).

`CCN(C(=O)N1CCN(c2cc3c(cc2F)c(=O)c(C(=O)O)cn3C2CC2)CC1)c1nc(-c2ccc(C)cc2)cs1`: the growth is 5.47% (active).

With `Cc1c(N2CN3C[C@H](C)N4CN(c5c(C)n(C)n(-c6ccccc6)c5=O)CN5C[C@@H](C)N(C2)C3C54)c(=O)n(-c2ccccc2)n1C` (stereo not given in full), the growth is 100% (inactive).

For `CN1CCN(C(=O)c2cc(-c3ccc4ncnc(N5CCc6cc(F)c(Cl)cc65)c4c3)cnc2N)CC1`, the growth is 9.07% (active).

`Cc1ccc(C)c(-n2c(-c3ccc(Br)cc3)csc2=NC(=O)c2ccccc2F)c1`: the growth was 85.8% (inactive).

For the molecule `CCOC(=O)c1c(C)nc2ccccc2c1/C=C/c1ccc(OC)cc1`, the growth was 79.8% (inactive).

Consider `O=C1c2cc3c(cc2-c2c1c1ccc(Cl)cc1c(=O)n2C[C@H](O)CO)OCO3`, for which the growth was 10.1% (inactive).

Regarding `COc1ccc(-c2oc(=O)ccc2-c2cc(OC)c(OC)c(OC)c2)cc1O`, the growth was 36.8% (inactive).

As to `COc1cc(-c2nc(NC(C)=O)sc2-c2ccnc(NCCNS(=O)(=O)c3ccccc3)n2)ccc1Cl`, the growth was 48.2% (inactive).

Turning to `Cc1ccc(-c2nc(C(Cl)Cl)nc3cc(C)nn23)cc1`, the growth is 40.5% (inactive).
